According to PubChem BioAssay (NCI):
Compounds without any hit were thinned out: in the full panel of roughly 83,000, 20% have a hit.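 Note: values are percent growth. 100 is the growth of untreated cells, values between 100 and 0 indicate rising inhibition; between -100 and 0 indicates cell death.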 Values without a mark were called inactive. Calls of active or inactive are those of the source. Rule for the calls: active = growth percent below 10; inactive = the rest.

Key:
Assay in all cases: NCI-60 one-dose screen, 48 h (100 = growth as untreated, 0 = no growth, -100 = all killed)
Conditions in all cases: 10 µM unless noted
[1] = test system: NCI-H23 lung
[2] = test system: NCI-H322M lung
[3] = test system: HOP-62 NSCLC
[4] = test system: NCI-H460 lung
[5] = test system: HOP-92 NSCLC
[6] = test system: NCI-H522 lung
[7] = test system: A549/ATCC NSCLC
[8] = test system: 786-0 renal
[9] = test system: COLO 205 colon
[10] = test system: DU-145 prostate
[11] = test system: K-562 leukemia
[12] = test system: MALME-3M melanoma
[13] = test system: MDA-MB-231 breast
[14] = test system: RXF 393 renal
[15] = test system: SF-268 CNS
[16] = test system: SF-295 CNS
[17] = test system: SF-539 CNS
[18] = test system: UACC-257 melanoma
[19] = test system: M14 melanoma
[20] = test system: HCT-15 colon

Compound `COc1ccc(C2=NN(/C=C3\SC(=O)NC3=Nc3ccc(F)cc3)C(c3ccc(F)cc3)C2)cc1` (stereo not given) has a growth [1] of 96.9%, a growth [2] of 93.7% and a growth [3] of 105%. It also gave a growth [4] of 101%, a growth [5] of 99.7% and a growth [6] of 91.2%. The growth [7] was 92%, the growth [8] was 92.7% and the growth [9] was 106%. For the same compound, the growth [10] was 102%, the growth [11] was 94.3% and the growth [12] was 94.3%. It also gave a growth [13] of 93.8%, a growth [14] of 96% and a growth [15] of 97.9%. The growth [16] was 90.8%, the growth [17] was 106% and the growth [18] was 103%. The growth [19] was 104% and the growth [20] was 98.9%.

In the case of `CCOc1ccc2c(c1)CN(Cc1ccc(Cl)cc1)CO2`, the growth [1] is reported as 80.8%, the growth [2] is reported as 69.1% and the growth [3] is reported as -7.93% (active). It also gave a growth [4] of 40.1%, a growth [5] of 43.4% and a growth [6] of 72.9%. For the same compound, the growth [7] was 18.7%, the growth [8] was 6.53% (active) and the growth [9] was 76.7%. For the same compound, the growth [10] was 38.3%, the growth [11] was 57.2% and the growth [12] was 30.1%. For the same compound, the growth [13] was 35.2%, the growth [14] was -3.87% (active) and the growth [15] was 24.9%. For the same compound, the growth [16] was -7.02% (active), the growth [17] was 1.31% (active) and the growth [18] was 70.9%. It also gave a growth [19] of 55.6% and a growth [20] of 70%.

`O=C(Nc1ccc(I)cc1F)c1cc(Br)ccc1O` was tested, and the growth [1] was 3.44% (active), the growth [2] was 7.16% (active) and the growth [3] was -5.03% (active). The growth [4] was 2.62% (active), the growth [5] was -10.8% (active) and the growth [6] was -7.93% (active). The growth [7] was 7.17% (active), the growth [8] was 1.97% (active) and the growth [9] was 46.9%. The growth [10] was 14.2%, the growth [11] was 8.5% (active) and the growth [12] was -27.4% (active). For the same compound, the growth [13] was -21.2% (active), the growth [14] was 2.4% (active) and the growth [15] was 7.21% (active). The growth [16] was -64.9% (active), the growth [17] was 0.872% (active) and the growth [18] was -18.2% (active). The growth [19] was -10.4% (active) and the growth [20] was 0.459% (active).

`O=C1c2cc(I)ccc2Oc2cc([N+](=O)[O-])ccc2N1c1ccc(Cl)cc1F` gave a growth [1] of 87.7%, a growth [2] of 93.4% and a growth [3] of 89.9%. It also gave a growth [4] of 90.4%, a growth [5] of 88.3% and a growth [6] of 65.7%. It also gave a growth [7] of 78.2%, a growth [8] of 98% and a growth [9] of 106%. It also gave a growth [10] of 97.9%, a growth [11] of 49.4% and a growth [12] of 84.9%. It also gave a growth [13] of 78.4%, a growth [14] of 99% and a growth [15] of 79.1%. The growth [16] was 92%, the growth [17] was 92.8% and the growth [18] was 94.1%. The growth [19] was 97.7% and the growth [20] was 57.4%.

In the case of `O=C1c2cc(Br)ccc2Oc2cc([N+](=O)[O-])ccc2N1c1ccc(I)cc1F`, the growth [1] is reported as 93%, the growth [2] is reported as 103% and the growth [3] is reported as 102%. For the same compound, the growth [4] was 102%, the growth [5] was 101% and the growth [6] was 96.2%. For the same compound, the growth [7] was 82%, the growth [8] was 104% and the growth [9] was 123%. The growth [10] was 105%, the growth [11] was 101% and the growth [12] was 99.8%. It also gave a growth [13] of 101%, a growth [14] of 94.5% and a growth [15] of 93.1%. It also gave a growth [16] of 98.2%, a growth [17] of 101% and a growth [18] of 97.6%. For the same compound, the growth [19] was 91.8% and the growth [20] was 97.7%.

`CCOC(=O)c1sc(-c2ccc(OS(=O)(=O)C[C@]34CCC(CC3=O)C4(C)C)c(C=O)c2)nc1C` was tested, and the growth [1] was 28.5%, the growth [2] was 50.4% and the growth [3] was 8.26% (active). For the same compound, the growth [4] was -1.32% (active), the growth [5] was 38.4% and the growth [6] was 1.5% (active). For the same compound, the growth [7] was 15.4%, the growth [8] was 27.4% and the growth [9] was -34.9% (active). The growth [10] was 21.3%, the growth [11] was 7.5% (active) and the growth [12] was 38.1%. It also gave a growth [13] of 19.7%, a growth [14] of 52.9% and a growth [15] of 15%. The growth [16] was 26.2%, the growth [17] was 43.2% and the growth [18] was 4.31% (active). The growth [19] was 3.97% (active) and the growth [20] was 5.75% (active).

Work on `CCN1CCN(C(=S)SCC(=O)Nc2nc3ccc(C)cc3s2)CC1` yielded a growth [1] of 99.2%, a growth [2] of 103% and a growth [3] of 99.7%. For the same compound, the growth [4] was 113%, the growth [5] was 92.5% and the growth [6] was 29.1%. For the same compound, the growth [7] was 103%, the growth [8] was 118% and the growth [9] was 103%. It also gave a growth [10] of 113%, a growth [11] of 104% and a growth [12] of 105%. The growth [13] was 104%, the growth [14] was 108% and the growth [15] was 107%. The growth [16] was 106%, the growth [17] was 117% and the growth [18] was 116%. The growth [19] was 124% and the growth [20] was 103%.
